Growth inhibition and inhibition data for 39 molecules are collected here from PubChem BioAssay.

A number with no mark means an inactive call. Activity calls are given as the source filed them.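 Rule for the calls, unless noted: active = growth inhibition above 50% at the single 2 µM test dose, taken to imply half-maximal potency below 2 µM; inactive = the rest.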

The first assay can be described thus: antimalarial activity against Dd2 strain (AID 2302).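 Note: 0% = DMSO untreated growth and 100% = chloroquine plus artemisinin killed control.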 The conditions noted are these: P. falciparum Dd2 in RBCs, LDH growth readout, 72 h; at 2 µM; stronger effect = higher value.
For `Cn1c(Nc2cc(C(C)(C)C)on2)nc2cc(Nc3ccnc(Nc4cccc(CS(C)(=O)=O)c4)n3)ccc21`, the growth inhibition was 94% (active).
Same read-out and setting: in the case of `CN(C)CCN(C)Cc1ccc(-c2ccc3c(Nc4ccc(Oc5ccccc5)cc4)ccnc3c2)o1` it was 100% (active); in that of `O=C(NCCCN1CCOCC1)c1cccc(Nc2nccc(Nc3ccc(Oc4ccccc4)cc3)n2)c1`, 22%.
On the same count and under the same terms, in the case of `COc1ccc(-c2cnc3ccc(NC4CCC(O)CC4)nn23)cn1` (stereo not drawn) it was 73% (active); in that of `COCCNCc1cccc(-c2ccc3c(Nc4ccc(Oc5ccccc5)cc4)ccnc3c2)c1`, 99% (active); in that of `CC(C)(CNC(=O)[C@H]1CCCN1)c1nc(-c2ccc(Cl)c(O)c2)c(-c2ccncc2)[nH]1`, 95% (active).
The same measure, in the same setting: the same measure for `CC(C)(CNCc1ccc(Cl)cc1)c1nc(-c2ccc(Cl)c(O)c2)c(-c2ccncc2)[nH]1`: 98% (active); for `Nc1ncc(-c2cn[nH]c2)cc1-c1nc2ncc(Cl)cc2[nH]1`: 70% (active); for `CN1CCN(Cc2cccc(Nc3nccc(Nc4ccc(Oc5ccccc5)cc4)n3)c2)CC1`: 80% (active).
Regarding `CC(C)(CNCc1ccc(Cl)c(Cl)c1)c1nc(-c2ccc(Cl)c(O)c2)c(-c2ccncc2)[nH]1`, the growth inhibition was 97% (active).
The same measure, in the same setting: in the case of `O=C(NCCN1CCCCC1)c1ccc(Nc2nccc(Nc3ccc(Oc4ccccc4)cc3)n2)cc1` it was 91% (active); in that of `COc1cc2nccc(Nc3ccc(Oc4ccccc4)cc3)c2cc1OC`, 99% (active); in that of `COc1ccc(CNCC(C)(C)c2nc(-c3ccc(Cl)c(O)c3)c(-c3ccncc3)[nH]2)cc1`, 99% (active).
Same read-out and setting: in the case of `COCCNCc1ncsc1-c1ccc2c(Nc3cc(O)c(Cl)cc3F)ccnc2c1` it was 92% (active); in that of `Nc1ncc(-c2cn[nH]c2)cc1-c1nc2ccc(F)cc2[nH]1`, 53% (active); in that of `CC(C)(CNC(=O)C1CCN(Cc2ccoc2)CC1)c1nc(-c2ccc(Cl)c(O)c2)c(-c2ccncc2)[nH]1`, 66% (active).
On the same count and under the same terms, in the case of `Cc1ccc(O)cc1Nc1ccnc2cc(-c3cccc(CNCCS(C)(=O)=O)c3)ccc12` it was 100% (active).
Turning to `CC(C)(CN)c1nc(-c2ccc(Cl)c(O)c2)c(-c2ccnc(N)n2)[nH]1`, the growth inhibition was 95% (active).
With `CN(C)CCNCc1nc(-c2ccc3c(Nc4ccc(Oc5ccccc5)cc4)ccnc3c2)cs1`, the growth inhibition is 100% (active).
Take `CNCC(C)(C)c1nc(-c2ccc(Cl)c(O)c2)c(-c2ccncc2)[nH]1`: the growth inhibition was 96% (active).
With `CC(C)(CNCCOc1ccc(Cl)cc1)c1nc(-c2ccc(Cl)c(O)c2)c(-c2ccnc(N)n2)[nH]1`, the growth inhibition was 19%.
The same measure, in the same setting: in the case of `CS(=O)(=O)Nc1cccc(-c2cnc3[nH]cc(-c4cccc(CN)c4)c3c2)c1` it was 82% (active); in that of `CN1CCN(c2ccc(Nc3ncc(Cl)c(Nc4cccnc4C(N)=O)n3)cc2)CC1`, 97% (active); in that of `CNC(=O)c1ccccc1Nc1nc(Nc2ccc(C(=O)O)cc2)ncc1Cl`, 92% (active).
The same measure, in the same setting: the same measure for `CN1CCC=C(C(=O)NCC(C)(C)c2nc(-c3ccc(Cl)c(O)c3)c(-c3ccncc3)[nH]2)C1`: 96% (active); for `CC(C)(CNC(=O)C1CCN(CCOc2ccc(Cl)cc2)CC1)c1nc(-c2ccc(Cl)c(O)c2)c(-c2ccncc2)[nH]1`: 5%; for `Oc1cccc(-c2cnc3ccc(NCc4ccc(F)cc4)nn23)c1`: 66% (active).
The same measure, in the same setting: in the case of `CC(C)(CNC(=O)[C@H]1CCCCN1)c1nc(-c2ccc(Cl)c(O)c2)c(-c2ccncc2)[nH]1` it was 98% (active); in that of `CS(=O)(=O)Cc1ccc(Nc2nccc(-c3c(-c4cccc(NC(=O)c5c(F)cccc5F)c4)nn4ncccc34)n2)cc1`, 93% (active).
In the case of `O=c1[nH]ccc2nc(N[C@@H]3CCNC3)nc(Nc3ccc4c(c3)S(=O)(=O)CC4)c12`, the growth inhibition was 99% (active).
The same measure, in the same setting: in the case of `CS(=O)(=O)CCNCc1cccc(-c2ccc3c(Nc4cc(O)c(Cl)cc4F)ccnc3c2)c1` it was 100% (active); in that of `Cc1cc(F)ccc1-c1nc(Nc2ccncc2)c2ccn(C)c2n1`, 8%.
Same read-out and setting: the same measure for `CN(C)CCN(C)Cc1nc(-c2ccc3c(Nc4ccc(Oc5ccccc5)cc4)ccnc3c2)cs1`: 100% (active); for `COc1ccc(C(=O)NCC(C)(C)c2nc(-c3ccc(Cl)c(O)c3)c(-c3ccncc3)[nH]2)cc1OCCN(C(C)C)C(C)C`: 96% (active).
Regarding `Cc1cccc2[nH]c(-c3cc(-c4cn[nH]c4)cnc3N)nc12`, the growth inhibition is 93% (active).
Still for that read-out and setting: in the case of `c1cncc(Oc2ccc(Nc3ccnc4cc(-c5cccc(CNCCN6CCOCC6)c5)ccc34)cc2)c1` it was 99% (active); in that of `CC(C)(CNCc1ccc(F)c(F)c1)c1nc(-c2ccc(Cl)c(O)c2)c(-c2ccnc(N)n2)[nH]1`, 79% (active); in that of `CN(C)Cc1ccc(-c2ccc3c(Nc4ccc(Oc5ccccn5)cc4)ccnc3c2)o1`, 100% (active).
As for `COc1ccc(-c2cnc3[nH]cc(-c4ccncc4)c3c2)cc1OC`, the growth inhibition is 97% (active).

A further assay can be described thus: HepG2 cytotoxicity, primary screen, cytotoxicity control for P. falciparum antimalarial project, cell-based, ATP luminescence (AID 2303;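 active = inhibition above 50%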;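 note: 0% = DMSO wells and 100% = digitonin-killed cells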). To be noted: HepG2 viability, 24-48 h, at 10 µM, stronger effect = higher value.
The inhibition is the relative decrease from the control value, in per cent. Consider `Cn1c(Nc2cc(C(C)(C)C)on2)nc2cc(Nc3ccnc(Nc4cccc(CS(C)(=O)=O)c4)n3)ccc21`, for which the inhibition was 63% (active).
Same read-out and setting: the same measure for `CN(C)CCN(C)Cc1ccc(-c2ccc3c(Nc4ccc(Oc5ccccc5)cc4)ccnc3c2)o1`: 5%; for `O=C(NCCCN1CCOCC1)c1cccc(Nc2nccc(Nc3ccc(Oc4ccccc4)cc3)n2)c1`: 34%.
On the same count and under the same terms, in the case of `COc1ccc(-c2cnc3ccc(NC4CCC(O)CC4)nn23)cn1` (stereo not drawn) it was 54% (active); in that of `COCCNCc1cccc(-c2ccc3c(Nc4ccc(Oc5ccccc5)cc4)ccnc3c2)c1`, 25%; in that of `CC(C)(CNC(=O)[C@H]1CCCN1)c1nc(-c2ccc(Cl)c(O)c2)c(-c2ccncc2)[nH]1`, -11%.
As to `CC(C)(CNCc1ccc(Cl)cc1)c1nc(-c2ccc(Cl)c(O)c2)c(-c2ccncc2)[nH]1`, the inhibition is 86% (active).
Still for that read-out and setting: in the case of `Nc1ncc(-c2cn[nH]c2)cc1-c1nc2ncc(Cl)cc2[nH]1` it was 40%.
With `CN1CCN(Cc2cccc(Nc3nccc(Nc4ccc(Oc5ccccc5)cc4)n3)c2)CC1`, the inhibition was 30%.
Turning to `CC(C)(CNCc1ccc(Cl)c(Cl)c1)c1nc(-c2ccc(Cl)c(O)c2)c(-c2ccncc2)[nH]1`, the inhibition is 43%.
As to `O=C(NCCN1CCCCC1)c1ccc(Nc2nccc(Nc3ccc(Oc4ccccc4)cc3)n2)cc1`, the inhibition was 58% (active).
Still for that read-out and setting: in the case of `COc1cc2nccc(Nc3ccc(Oc4ccccc4)cc3)c2cc1OC` it was 13%; in that of `COc1ccc(CNCC(C)(C)c2nc(-c3ccc(Cl)c(O)c3)c(-c3ccncc3)[nH]2)cc1`, 76% (active).
The same measure, in the same setting: in the case of `COCCNCc1ncsc1-c1ccc2c(Nc3cc(O)c(Cl)cc3F)ccnc2c1` it was 0%; in that of `Nc1ncc(-c2cn[nH]c2)cc1-c1nc2ccc(F)cc2[nH]1`, 38%.
The same measure, in the same setting: in the case of `CC(C)(CNC(=O)C1CCN(Cc2ccoc2)CC1)c1nc(-c2ccc(Cl)c(O)c2)c(-c2ccncc2)[nH]1` it was -12%.
In the case of `Cc1ccc(O)cc1Nc1ccnc2cc(-c3cccc(CNCCS(C)(=O)=O)c3)ccc12`, the inhibition is 9%.
The same measure, in the same setting: in the case of `CC(C)(CN)c1nc(-c2ccc(Cl)c(O)c2)c(-c2ccnc(N)n2)[nH]1` it was 34%; in that of `CN(C)CCNCc1nc(-c2ccc3c(Nc4ccc(Oc5ccccc5)cc4)ccnc3c2)cs1`, 8%.
Still for that read-out and setting: the same measure for `CNCC(C)(C)c1nc(-c2ccc(Cl)c(O)c2)c(-c2ccncc2)[nH]1`: 46%; for `CC(C)(CNCCOc1ccc(Cl)cc1)c1nc(-c2ccc(Cl)c(O)c2)c(-c2ccnc(N)n2)[nH]1`: 45%; for `CS(=O)(=O)Nc1cccc(-c2cnc3[nH]cc(-c4cccc(CN)c4)c3c2)c1`: 25%.
The same measure, in the same setting: in the case of `CN1CCN(c2ccc(Nc3ncc(Cl)c(Nc4cccnc4C(N)=O)n3)cc2)CC1` it was 99% (active); in that of `CNC(=O)c1ccccc1Nc1nc(Nc2ccc(C(=O)O)cc2)ncc1Cl`, 60% (active).
`CN1CCC=C(C(=O)NCC(C)(C)c2nc(-c3ccc(Cl)c(O)c3)c(-c3ccncc3)[nH]2)C1`: the inhibition was 39%.
On the same count and under the same terms, the same measure for `CC(C)(CNC(=O)C1CCN(CCOc2ccc(Cl)cc2)CC1)c1nc(-c2ccc(Cl)c(O)c2)c(-c2ccncc2)[nH]1`: 40%.
Same read-out and setting: the same measure for `Oc1cccc(-c2cnc3ccc(NCc4ccc(F)cc4)nn23)c1`: -5%; for `CC(C)(CNC(=O)[C@H]1CCCCN1)c1nc(-c2ccc(Cl)c(O)c2)c(-c2ccncc2)[nH]1`: 6%.
`CS(=O)(=O)Cc1ccc(Nc2nccc(-c3c(-c4cccc(NC(=O)c5c(F)cccc5F)c4)nn4ncccc34)n2)cc1`: the inhibition is 86% (active).
On the same count and under the same terms, in the case of `O=c1[nH]ccc2nc(N[C@@H]3CCNC3)nc(Nc3ccc4c(c3)S(=O)(=O)CC4)c12` it was -4%; in that of `CS(=O)(=O)CCNCc1cccc(-c2ccc3c(Nc4cc(O)c(Cl)cc4F)ccnc3c2)c1`, 9%; in that of `Cc1cc(F)ccc1-c1nc(Nc2ccncc2)c2ccn(C)c2n1`, 9%.
As for `CN(C)CCN(C)Cc1nc(-c2ccc3c(Nc4ccc(Oc5ccccc5)cc4)ccnc3c2)cs1`, the inhibition was 27%.
The same measure, in the same setting: in the case of `COc1ccc(C(=O)NCC(C)(C)c2nc(-c3ccc(Cl)c(O)c3)c(-c3ccncc3)[nH]2)cc1OCCN(C(C)C)C(C)C` it was 62% (active).
Same read-out and setting: the same measure for `Cc1cccc2[nH]c(-c3cc(-c4cn[nH]c4)cnc3N)nc12`: 37%.
On the same count and under the same terms, the same measure for `c1cncc(Oc2ccc(Nc3ccnc4cc(-c5cccc(CNCCN6CCOCC6)c5)ccc34)cc2)c1`: 14%; for `CC(C)(CNCc1ccc(F)c(F)c1)c1nc(-c2ccc(Cl)c(O)c2)c(-c2ccnc(N)n2)[nH]1`: 41%.
In the case of `CN(C)Cc1ccc(-c2ccc3c(Nc4ccc(Oc5ccccn5)cc4)ccnc3c2)o1`, the inhibition is 18%.
Same read-out and setting: the same measure for `COc1ccc(-c2cnc3[nH]cc(-c4ccncc4)c3c2)cc1OC`: 52% (active).
